Source: PubChem BioAssay (NCATS)
“And” between values parts separate entries of the source, which are not always exact repeats. Equal values may be shown once. Records with an inconclusive call do not appear. A call without a number means that no potency is given here. The source holds several records for some structures; these can differ, active in one and inactive in another. Unmarked numbers belong to inactive results. The source made the active and inactive calls. Calls follow the shape of the dose curve; as a rule, active = well fitted inhibition curve with a large enough effect; inconclusive = small, poorly fitted or top-dose-only effect; inactive = flat fitted curve, though single readings scatter.

Tests used:
CRL-7250 = normal cell line; experiment: Cytotoxic Profiling of Annotated Libraries Using Quantitative High-Throughput Screening (AID 1296008); conditions: Five cell lines viability, CellTiter-Glo ATP luminescence, 48-72 h; max response: hits give low values
In short: (§1)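 Cytotoxicity was measured as CellTiter-Glo ATP luminescence, read after 10 min at room temperature. Compound treatment of the cells lasted 48 or 72 hr at 37 degrees Celsius in a qHTS format.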

HEK293 = experiment: as above; conditions: Five cell lines viability, CellTiter-Glo ATP luminescence, 48-72 h; max response: hits give low values
In short: as §1

HaCat [1] = experiment: as above; conditions: Five cell lines viability, CellTiter-Glo ATP luminescence, 48-72 h; max response: hits give low values
In short: as §1

KB-3-1 = experiment: as above; conditions: Five cell lines viability, CellTiter-Glo ATP luminescence, 48-72 h; max response: hits give low values
In short: as §1

NIH3T3 = experiment: as above; conditions: Five cell lines viability, CellTiter-Glo ATP luminescence, 48-72 h; max response: hits give low values
In short: as §1

HACAT [2] = experiment: qHTS assay to identify novel small-molecules to repurpose for Merkel cell carcinoma treatment (AID 1296009); conditions: MCC and control cell lines, CellTiter-Glo viability, 72 h; at 44.8 µM (top of the series) unless noted
In short: (§2)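 Cell viability, measured as CellTiter-Glo luminescence, was normalized between DMSO and no-cell wells. The cells had been exposed to 8- or 11-point compound dilutions for 72 hr at 37 degree celsius.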

HEK293T = experiment: as above; conditions: MCC and control cell lines, CellTiter-Glo viability, 72 h; at 44.8 µM (top of the series) unless noted
In short: as §2

MCC-13 = experiment: as above; conditions: MCC and control cell lines, CellTiter-Glo viability, 72 h; series mostly up to 46 µM
In short: as §2

MCC-26 = experiment: as above; conditions: MCC and control cell lines, CellTiter-Glo viability, 72 h; series mostly up to 46 µM
In short: as §2

W2 = experiment: qHTS profiling for inhibitors of Plasmodium falciparum proliferation (AID 504749); conditions: P. falciparum in erythrocytes, SYBR Green DNA, 72 h; series mostly up to 28.7 µM
In short: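 SYBR Green fluorescence of parasite DNA, read after lysis and overnight dark incubation, measured growth over 72 h in erythrocyte culture at 0.3% parasitemia and 2.5% hematocrit. Data normalised to DMSO and 0.29 uM artemisinin, with plate-drift correction.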
Also: nearly all actives have a fitted effect of over 60% in size.
Potency is read from the fitted curve at half-maximal effect.

Row | SMILES | max response (CRL-7250) | outcome (CRL-7250) | outcome (HEK293) | max response (HaCat [1]) | outcome (HaCat [1]) | max response (KB-3-1) | max response (NIH3T3) | outcome (HACAT [2]) | outcome (HEK293T) | Potency (MCC-13) | Potency (MCC-26) | Potency (W2) | max response (HEK293) | outcome (NIH3T3) | Potency (CRL-7250) | Potency (HEK293) | Potency (HaCat [1]) | outcome (KB-3-1)
1 | Cn1c(NCCN(CCO)CCCc2ccc([N+](=O)[O-])cc2)cc(=O)n(C)c1=O | -8.35% | inactive | inactive | 0.714% | inactive | 3.71% and -8.99% | 4.21% and -8.98% | inactive | inactive | inactive | inactive | – | – | – | – | – | – | –
2 | CN(C)[C@@H](CCOc1cccc2ccccc12)c1ccccc1 | -9.42% | inactive | – | 4.48% | inactive | – | -1.45% and -13.3% | inactive | – | inactive | inactive | – | – | – | – | – | – | –
3 | CC1(C)CCC(C)(C)c2cc(NC(=O)c3ccc(C(=O)O)cc3)ccc21 | 0.132% | – | inactive | -6.69% | inactive | 33.6% | -2.77% | inactive | inactive | inactive | inactive | inactive | 2.4% | inactive | – | – | – | –
4 | CCN(CC)C(=S)SSC(=S)N(CC)CC | – | inactive | – | – | – | – | – | – | – | 2.09 µM (active) and 111 nM (active) and 944 nM (active) | – | – | – | – | 0.105 µM (active) | 59 nM (active) and 313 nM (active) and 841 nM (active) | 11.1 µM (active) | –
5 | COc1cc2nc(N3CCN(C(=O)C4CCCO4)CC3)nc(N)c2cc1OC (stereo not drawn) | -10.4% | inactive | – | 3.43% and -0.464% | – | -10.1% and 5.78% | -4.15% and -2.16% | – | – | inactive | inactive | – | -14.3% and 0.884% | – | – | – | – | –
6 | Cc1ncc([N+](=O)[O-])n1CC(C)O (stereo not drawn) | -19.5% | inactive | inactive | -8.77% | inactive | 2.22% and 6.66% | 2.47% | inactive | inactive | inactive | inactive | inactive | 3.63% | inactive | – | – | – | –
7 | COc1ccc2cc([C@H](C)C(=O)O)ccc2c1 | -17% and 0.0913% and -30.7% | – | inactive | -13.6% | inactive | 11.2% and 5.36% and -1.1% | 2.8% and -7.1% | inactive | inactive | inactive | inactive | – | 0.939% | inactive | – | – | – | –
8 | CN(c1nccc(=O)[nH]1)C1CCN(c2nc3ccccc3n2Cc2ccc(F)cc2)CC1 | -35.3% and -24.5% | inactive | – | 0.328% | inactive | 1.53% | 0.52% and 4.28% | inactive | – | inactive | inactive | 12 µM (active) | -109% and 0.851% and -12.1% | inactive | – | – | – | inactive
9 | Clc1ccc(C(Cn2ccnc2)OCc2ccsc2Cl)c(Cl)c1 (stereo not drawn) | 1.94% | inactive | – | -18.6% and -23.1% | – | -26.3% and -17.4% | – | – | – | inactive | inactive | 1.69 µM (active) | – | – | – | – | – | –
10 | CC(=O)NC[C@H]1CN(c2ccc(N3CCOCC3)c(F)c2)C(=O)O1 | -4.05% | inactive | – | -2.3% | inactive | -15.9% and -9.99% and -3.52% | -16% and 2.14% | inactive | – | inactive | inactive | – | – | – | – | 13.2 µM (active) | – | –
11 | CC(=O)Nc1ccc(O)cc1 | -5.95% | inactive | inactive | -8.57% | inactive | – | -5.84% | inactive | inactive | inactive | – | – | 1.48% | inactive | – | – | – | –
12 | CN(C)c1ccc(O)c2c1C[C@H]1C[C@H]3[C@H](N(C)C)C(=O)C(C(N)=O)=C(O)[C@@]3(O)C(=O)C1=C2O | -30% | inactive | – | – | inactive | 5.11% and -5.52% and -6.53% | -2.91% | inactive | – | inactive | – | – | -11.2% | inactive | – | – | – | –
13 | CCC1=C(C)CN(C(=O)NCCc2ccc(S(=O)(=O)NC(=O)NC3CCC(C)CC3)cc2)C1=O (stereo not drawn) | 0.534% and 4.01% | inactive | inactive | – | inactive | -10.1% and -9.63% | 0.91% | inactive | inactive | inactive | inactive | inactive | – | inactive | – | – | – | –
